Data on 157 variants can be found in a collection of fitness landscapes (doi:10.1126/science.1257360).

The full ranking holds about 140,000 sequences; the median of “enrichment ratio after two sorts for PhoP signalling” is about 0, and the highest 2% start at about 11. This is one part of a sample in which the highest values are shown more often than they occur. Some results are limits rather than exact numbers.

The labels stand for the following.
B1: PhoQ; a variant is named by its letters at X, in order, P23837 (parent)
chain: MKKLLRLFFPLSLRVRFLLATAAVVLVLSLAYGMVALIGYSVSFDKTTFRLLRGESNLFYTLAKWENNKLHVELPENIDKQSPTMTLIYDENGQLLWAQRDVPWLMKMIQPDWLKSNGFHEIEADVNDTSLLLSGDHSIQQQLQEVREDDDDAEMTHSVAVNVYPATSRMPKLTIVVVDTIPVELKSSYMVWSWFIYVLSANLLLVIPLLWVAAWWSLRPIEALAKEVRELEEHNRELLNPATTRELTSLVRNLNRLLKSERERYDKYRTTLTDLTHSLKTPLXXLQXXLRSLRSEKMSVSDAEPVMLEQISRISQQIGYYLHRASMRGGTLLSRELHPVAPLLDNLTSALNKVYQRKGVNISLDISPEISFVGEQNDFVEVMGNVLDNACKYCLEFVEISARQTDEHLYIVVEDDGPGIPLSKREVIFDRGQRVDTLRPGQGVGLAVAREITEQYEGKIVAGESMLGGARMEVIFGRQHSAPKDE

This experiment covers variants of B1. Nature of the experiment: enrichment ratio after two sorts for PhoP signalling (ratio (wild type AVST 3.29)); higher = more functional. The conditions noted are these: with PhoP (E. coli).
Consider QQYI, for which the enrichment ratio is not above 0.25. With TKYM the figure was 25.3.

Consider LYSK, for which the enrichment ratio was not above 0.25. With DGPS the figure was not above 0.25; with NVIN, not above 0.25; with YLDS, not above 0.25. With TVAW the figure was 2.61; with SNQY, 2.66; with VDNL, not above 0.25.

As for REKA, the enrichment ratio is not above 0.25. On to QEYM, for which the enrichment ratio was 24.7. As for QKFM, the enrichment ratio is not above 0.25. With QRFM the figure was not above 0.25; with STYM, 0.458; with QDYM, not above 0.25.

Turning to QEFM, the enrichment ratio amounted to 18.2.

As to GMSV, the enrichment ratio worked out at 6.09. For the variant MLVP, the enrichment ratio was not above 0.25. Turning to NCCG, the enrichment ratio was not above 0.25. With NEWH the figure was not above 0.25; with NVWH, not above 0.25. With KSWH the figure was not above 0.25. Turning to TGWH, the enrichment ratio turned out to be 19.8. With TQWH the figure was 21.9; with HPWH, not above 0.25. On to KCWH, for which the enrichment ratio is not above 0.25. Regarding QAWH, the enrichment ratio came to 31.4. As to HRWH, the enrichment ratio was not above 0.25.

For the variant TEWH, the enrichment ratio is 35.2. With NAWH the figure was not above 0.25; with KAWH, not above 0.25. With KQNP the figure was not above 0.25; with RGWC, not above 0.25; with PCRT, not above 0.25. With DAYY the figure was not above 0.25; with HSCT, not above 0.25. Consider VRFP, for which the enrichment ratio is not above 0.25. DLDP: the enrichment ratio is not above 0.25. With DHCF the figure was not above 0.25; with MCIR, not above 0.25; with TELA, 16.8. With TEAT the figure was 17. With TEFT the figure was 5.71; with MELD, not above 0.25. With TENT, the enrichment ratio worked out at 3.14.

Regarding TEWI, the enrichment ratio is 4.93. With TELT the figure was 14.5; with NELD, not above 0.25; with TEYI, 8.43.

As to TELD, the enrichment ratio came to 13.4. With TEVT the figure was 3.71; with TEET, not above 0.25.

Turning to NHGP, the enrichment ratio was not above 0.25.

Take KQPT: the enrichment ratio was not above 0.25. With KTHI the figure was not above 0.25; with QTDQ, not above 0.25. Consider GRFL, for which the enrichment ratio was not above 0.25. With AWWN the figure was not above 0.25.

Consider HNIY, for which the enrichment ratio was not above 0.25.

Regarding YESG, the enrichment ratio was 0.306. With TELN the figure was 21.6; with TELC, 11.4.

As for DELY, the enrichment ratio is not above 0.25.

For TEYN, the enrichment ratio is 3.14. With NELC, the enrichment ratio worked out at 5.14. With NELH the figure was 2.12; with NELY, not above 0.25; with HPLH, not above 0.25. With HPLN the figure was not above 0.25; with QELC, not above 0.25; with TELY, 15.5.

Turning to TELH, the enrichment ratio was found to be 11.2. Turning to KTRY, the enrichment ratio is not above 0.25. With PMLD the figure was not above 0.25; with APTN, not above 0.25; with QEGT, 24.3. For QEAF, the enrichment ratio is not above 0.25. With TEAF the figure was 13.8. With QEAS the figure was 10.1. With TEAA the figure was 2.61; with QRGT, not above 0.25; with MEAF, not above 0.25. In the case of TEAD, the enrichment ratio is 16.8. With QGGT the figure was 8.36.

With TEAS, the enrichment ratio amounted to 16.2. With MEAS the figure was 3.94. With QEAD the figure was not above 0.25; with EISC, not above 0.25; with KVKA, not above 0.25. With EFER the figure was not above 0.25. EFNA: the enrichment ratio was not above 0.25. IKFE: the enrichment ratio is not above 0.25. With PTLL the figure was not above 0.25; with SHIM, 2.2; with PILC, not above 0.25. With TELP the figure was not above 0.25; with CDYS, not above 0.25; with TELF, 12.2. With YTYS the figure was not above 0.25. As to TEYS, the enrichment ratio is 11.9. With MELL the figure was 3.52. With NELL the figure was not above 0.25; with TELS, 12.5. Take NELF: the enrichment ratio was not above 0.25. Take TELW: the enrichment ratio was not above 0.25.

As for TELL, the enrichment ratio was determined as 16.9. MELF: the enrichment ratio is 0.528. Regarding PWMG, the enrichment ratio is not above 0.25. With ETEG the figure was not above 0.25. In the case of ASGY, the enrichment ratio is 3.18. With YDLK the figure was not above 0.25; with MDNI, not above 0.25; with IQKP, not above 0.25. For the variant VRDA, the enrichment ratio is not above 0.25. With WIHY the figure was not above 0.25; with FACS, not above 0.25; with ESAP, not above 0.25. With RPEH the figure was not above 0.25. Regarding NHGT, the enrichment ratio is not above 0.25.

With QELI, the enrichment ratio is not above 0.25. Turning to THGT, the enrichment ratio is not above 0.25.

For MELI, the enrichment ratio came out at 6.46. With TELI, the enrichment ratio was 19.5. With TEGT the figure was 22.6.

Consider ADTR, for which the enrichment ratio was not above 0.25. Turning to QRFP, the enrichment ratio was not above 0.25. For VSPY, the enrichment ratio is not above 0.25. With QRWC, the enrichment ratio is not above 0.25. With QPWC the figure was not above 0.25; with TAWC, 11.3.

With MMWC, the enrichment ratio is not above 0.25. With TSWC the figure was 17.5. With KSWC the figure was not above 0.25; with TGWC, 13.8; with YAWC, not above 0.25. For the variant KAWC, the enrichment ratio was not above 0.25. Consider LCWC, for which the enrichment ratio was not above 0.25. For QFWC, the enrichment ratio amounted to 17.1. Turning to WIWC, the enrichment ratio is not above 0.25. With NPNK the figure was not above 0.25. With MMHM the figure was not above 0.25; with SCKK, not above 0.25.

In the case of TYID, the enrichment ratio is not above 0.25. With LNTD the figure was not above 0.25; with IKRA, not above 0.25. Take QRQH: the enrichment ratio was not above 0.25.

In the case of NYNA, the enrichment ratio is not above 0.25. With MFGV the figure was not above 0.25; with TQWC, 29.7. Consider HPWC, for which the enrichment ratio is not above 0.25.

For MNWC, the enrichment ratio came out at 11.8. Turning to NEWC, the enrichment ratio was not above 0.25. With LNWC the figure was not above 0.25; with TNWC, not above 0.25; with NQWC, not above 0.25. With NRWC the figure was not above 0.25; with TEWC, 33.2.
